Each sequence was assayed on VDR:RXRa (NR concentration 270 nM, RXRa partner concentration 90 nM) (assay: PBM binding z-score (relative to random genomic background probes); higher = stronger binding; sequences stand for … in GC…GCGATTGACAGCGTAGAATGAAGG).
Method: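 Protein-binding microarray (Agilent 4x180K custom design, double-stranded 60-nt probes: 5' GC cap, 34-nt variable region, 24-nt constant primer region; full probe sequence given). Purified or IVT nuclear receptor:RXRα heterodimers (3:1 NR:RXRα, mostly 270:90 nM) or homodimers were incubated for 1 h in PBS with 2% milk and no ligand, then detected with Alexa488 antibodies. Fluorescence from o1-orientation probes (~5 replicates averaged) was converted to z-scores against 500 random hg19 background probes. Variable regions are seed direct-repeat (DR0–DR5) sites, all their single-nucleotide variants and half-site ablations.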

Sequence	PBM binding z-score
CAAACTAGGTCACGAAAGGTGAAAGTCGAATGAC	4.19
CCTCGGAGGACAGAAGGTCAGAGCTGTCCGCTTT	1.02
TCATATAGGTAAAGGTGAGAGTCGAACGATATGA	0.633
TATACAGGGTCAAAGGCCAGAGTCCGAATGTCGA	4.8
TGAATGAGGTTAAAGATCAGGGGACGTGGCGTCG	1.88
TCTCGGAGGACACGAAGGTCAGAGTTTTCCAGAG	2.41
CGTCCAAGGTCAGAGAGGTAAGTGAATGCCGAGT	4.27
ACAATGAGGTTATTAAGATCAGGGAATTGCGGTC	2.56
ACTCGGAGGACAAAGGTCAGACCTACGCCAGTGA	3.52
TCTGCTAGGTCTGTTGGTCAGCTAACGAGCTGCC	-0.568
ACTTACGGGCCAACGAGGTTATAGCACGCGTATA	3.84
CCTTACGGGTCACGAGGTTATAGCACGACGAGCG	5.23
CAGCCTACGTCAGGGCCAGTATAGGAGGAACGTT	-0.587
TCGAGTAGGTTAGGGGCATTCCGAATGGCGTCGA	0.256
GGAGCGAGGGCAAGTTGATAGCAGAGTTTGATGG	0.407
AATACTGGGTCACTAGGCCAGAGTAGGTACGAAT	1.47
AGTACGAGGGCAATGAGTTGATAGCACGGGTGGC	5.08
CGAACTAGCTCAGAACAGGACAGTGAAGGATGAT	-0.427
TCTGCTAGGTCAACGATGGTTAGCTAATCTGCTA	1.26
ATCTCTAGGTAACCAAGTTCAGTGTATGCCGAAC	3.91

Sequence	PBM binding z-score
CGTCCAAGGTCAGAGAGGTCAATGAATGCCGAGT	7.79
CCTTACGGGTCACGGACAGGTTATAGCATTTGGA	4.74
CGTCCAAGGTCAAAGGTCAGTGTAGAGATGACGG	6.6
GGAACGAGGGCCAGTTGATAGCAGAGTTTGATGG	-0.702
CCGACTGGGGCAGAAAGGTTACGATACCATCCGG	1.2
ACTATTAGTTGAGACGAGGGCAACAGATAGGTTG	0.625
CCGACTGTGGCAAGGTTACCATAACGCACAGCCA	0.0735
CCTTACGGGTCACTGACAGGTTGTAGCATTTGGA	3.34
TCAGACAGGTGAAGGTAACTAAGGTACGCAGTCG	1.01
ACTAGCAGGCCAAGTTGGGGTCACTCAAACAAAG	4.77
CTCGAAAGGTCGTGCCCAGGTGAGTATACCAAAC	3.33
CGTCCAAGGTTAATGCTAGGTCAGTGAAAGCATT	1.86
TTACCAAGGTGAAAGGTCGCTGATGCACGCCTTG	2.72
TTACCAAGGAGAAAGGTCGTTGATGCACGCCTTG	1.49
CCAACTAGGTCAAGGTCAAAGTCGGTTTGTGCCA	5.14
CCAACTGGGGCATAAGGTTACCATAAGCCAGCCC	0.316
ATCTCTAGGTAAAGTTCAGGGAAAGATCGATAGA	1.73
ATCTCTAGGTTACAAGTTCAGTGAAAGAGAGGAC	2.7
ATCTCTAGGTACCCAAGTTCAGTGAATGCCGAAC	2.1
CCTACTGGGCCAAAGTTCATTGATTCCAATGCTC	3.24

Reference: the supplement of paper PMC6555819
